A number with no mark means an inactive call. No rule for the calls is given here.

The target in this experiment is Pantothenate synthetase (Mycobacterium tuberculosis (strain ATCC 25618 / H37Rv)) (UniProt P9WIL5). As to the kind of experiment: Recombinant Mtb pantothenate synthetase (PanC) inhibitors, coupled enzyme, confirmatory (AID 375).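 Also: 0% = full reaction with vehicle and 100% = no enzyme background.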 The note with it: coupled enzyme assay; at 10 µM, active compounds read high.
Pantothenate synthetase (Mycobacterium tuberculosis (strain ATCC 25618 / H37Rv)), sequence (P9WIL5 whole entry, looked up): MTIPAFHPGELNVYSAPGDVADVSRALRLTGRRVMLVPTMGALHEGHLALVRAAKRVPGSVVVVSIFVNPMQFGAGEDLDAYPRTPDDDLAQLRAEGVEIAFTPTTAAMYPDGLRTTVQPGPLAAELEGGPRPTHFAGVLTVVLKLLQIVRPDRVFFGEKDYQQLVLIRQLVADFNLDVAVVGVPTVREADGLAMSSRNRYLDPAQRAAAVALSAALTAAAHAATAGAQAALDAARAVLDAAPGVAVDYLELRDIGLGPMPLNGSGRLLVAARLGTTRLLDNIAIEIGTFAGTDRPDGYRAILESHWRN
On to `COc1ccc(S(=O)(=O)NCCCN2CCOCC2)c2ccccc12`, for which the inhibition (in general, the percentage by which the read-out fell short of the control) was 0%.
The value for `CC1CCCC(N2CCN(C(=O)c3ccc(F)cc3)CC2)C1` (stereo unspecified) was 0%.
As for `Cc1cc(NC(=O)Cc2cn3ccsc3n2)n(-c2ccccc2)n1`, the inhibition is 1%.
In the case of `CSCCC(C(=O)Nc1ccc2c(c1)OCO2)N1C(=O)c2ccccc2C1=O` (stereo unspecified), the inhibition is 0%.
Consider `CCCCOc1ccc(C(=O)N2CCC(C)CC2)cc1`, for which the inhibition is 0%.
With `CC(=O)c1cccc(-n2nnnc2SCC(=O)N2CCCC2)c1`, the inhibition was 5%.

These data come from PubChem BioAssay.
